Shown are actives, neighbours in structure and some others; about 20% of the full set was active somewhere.
CHX counter – affects cycloheximide protein synthesis inhibition readout, counter-screen. max response, %. actives 12% (n = 300,000). cell reporter, cycloheximide protein synthesis inhibition counterscreen; in the data active means max response mostly above about 13%, no sharp cut-off; inactive means mostly below about 14%; further: read at 38.3 µM for the half of the compounds with a filed dose
Shiga inhibitor – inhibitors of Shiga toxin in Vero cells; Vero cells, Shiga toxin protein synthesis inhibition reporter; inhibition, % at 38.7 µM; actives 9.2% (n = 290,000); AID 2315; in the data active means inhibition mostly above about 28%, no sharp cut-off; inactive means mostly below about 43%
Pf growth 96h – P. falciparum growth inhibition at 96 hour, primary screen for plastid delayed-death inhibitors; P. falciparum luciferase reporter growth, 96 h; Potency, µM (titrated, usually from 28.7 µM), most hits filed as inhibitors; actives 6.9% (n = 320,000); AID 504834
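Two-generation exposure (96 h) targets delayed-death phenotype. Reporter parasites carrying integrated firefly luciferase, in red cells at 2% hematocrit and 0.05% parasitemia final, kept at 37 C, 5% CO2; luminescence loss indicates inhibition.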
Pf growth 48h – inhibits P. falciparum growth in the first generation, 48 h | P. falciparum luciferase growth in erythrocytes, 48 h | Potency, µM (doses to about 28.7 µM), most hits filed as inhibitors | actives 5.9% (n = 310,000)
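Cell-based growth assay: transgenic P. falciparum expressing firefly luciferase, cultured in red cells within RPMI 1640 containing 0.5% w/v Albumax, 24 mM bicarbonate and gentamycin. A drop in luciferase activity indicates inhibition.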
HCMV antiviral – blocks human cytomegalovirus replication. HFF cells, HCMV-luciferase reporter, 72 h; active compounds read low. activity change, negative = inhibition, % at 57.5 µM. actives 4.5% (n = 410,000); in the data active means activity change below about -60%; inconclusive means no clear call, values can overlap the other calls; inactive means above about -39%
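Human foreskin fibroblasts infected with luciferase-reporter HCMV at MOI 1 PFU/cell, compounds at two doses. Luciferase measured 72 h post infection; normalized to buffer-only basal and Salinomycin (10uM) controls.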
Large screens that a line does not name were inactive. Unless noted, the call rests on the fitted dose curve; in most records, active means well fitted inhibition curve with a large enough effect; inconclusive means small, poorly fitted or top-dose-only effect, or another doubt; inactive means no such curve, though single readings can be large or run the other way.

CCc1c(C2(O)CCCCC2)[nH]c2cc(C(F)(F)F)ccc12	Pf growth 96h inconclusive (no result: HCMV antiviral)
CN1CCN(/C(=N\O)c2nonc2N)CC1	Pf growth 96h 15µM
COc1ccc(N2CCN(C(=O)CCc3c[nH]c4ccccc34)CC2)cc1	Pf growth 96h inconclusive
CC1CCN(c2ccc(NC(=O)c3cccnc3)cc2)CC1	CHX counter 33, Shiga inhibitor 55
Cc1cccc(C)c1NC(=O)COC(=O)c1c2c(nc3ccccc13)/C(=C\c1ccc3c(c1)OCO3)CCC2	CHX counter 18.2, Shiga inhibitor 44.4, Pf growth 96h inconclusive, Pf growth 48h 8.28µM, HCMV antiviral inconclusive
O=C1CCCc2c1cc(C(=O)O)c(=O)n2-c1ccccc1	Pf growth 96h inconclusive
O=C(NCC1COc2ccccc2O1)c1cccc(S(=O)(=O)N2CCCCC2)c1 (stereo not given)	Pf growth 96h inconclusive, Pf growth 48h inconclusive (no result: CHX counter, Shiga inhibitor)
Cc1cccc(NC(=O)/C(C#N)=C/c2ccc[nH]2)c1C	CHX counter 24.2, Pf growth 48h inconclusive
COc1ccc(Cl)cc1NC(=O)CSc1nc(NS(=O)(=O)c2ccccc2)cc(=O)[nH]1	Pf growth 96h 8.3µM, HCMV antiviral inconclusive
COc1ccc(NC(=O)COC(=O)c2ccc(OCc3ccccc3Cl)c(OC)c2)c(OC)c1	none
Nc1sc2c(c1C(=O)NC1CC1)CCCC2	none (no result: CHX counter, Shiga inhibitor, Pf growth 96h, Pf growth 48h)
Cc1cccc(C(=O)NCC(=O)N2CCN(S(=O)(=O)c3ccccc3)CC2)c1	Pf growth 48h inconclusive (no result: CHX counter, Shiga inhibitor)
CCOc1ccc(N=Nc2c(=O)[nH]n3c(C)cc(C)nc23)cc1	none
CC1(c2ccc(OC(F)F)cc2)NC(=O)N(CC(=O)Nc2ccccc2)C1=O (stereo not given)	CHX counter 19, Shiga inhibitor 72
O=C(CCN1CCN(c2ccccc2F)CC1)Nc1ccccc1F	CHX counter 18
CC(CN1CCOCC1)C(=O)O (stereo not given)	Pf growth 96h 9.3µM
COc1ccccc1-c1cc2nc(C)c(CCC(=O)Nc3ccc(Br)c(C)c3)c(C)n2n1	none (no result: CHX counter, Shiga inhibitor, Pf growth 96h, Pf growth 48h)
Cc1cc(-c2onc(C)c2C(=O)Oc2ccc(Cl)cc2)no1	none
COC(C(=O)Nc1ccc(S(=O)(=O)N2CCCCC2)cc1)c1ccccc1 (stereo not given)	none (no result: Pf growth 48h)
CC1(C)Cc2cccc(OCC(=O)N3CCN(c4cccc(C(F)(F)F)c4)CC3)c2O1	Pf growth 96h inconclusive, Pf growth 48h inconclusive (no result: CHX counter, Shiga inhibitor)
O=C(c1ccccc1F)N1CCN(c2cnn(-c3cccc(Cl)c3)c(=O)c2Cl)CC1	Pf growth 96h inconclusive
Cc1nn(-c2ccccc2)c(Cl)c1C(=O)NCCCCNC(=O)c1c(C)nn(-c2ccccc2)c1Cl	Pf growth 48h 13.1µM (no result: Pf growth 96h)
CC(C)(C)C(=O)C(C(c1ccccc1)N1CCOCC1)N1CCOCC1 (stereo not given)	none (no result: CHX counter, Shiga inhibitor, Pf growth 96h, Pf growth 48h)
CCC1SC(=Nc2cccc(C)c2)NC1=O (stereo not given)	Pf growth 96h 10µM
CN1C(=O)NC(c2ccc([N+](=O)[O-])cc2)C2=C1CC(C)(C)CC2=O (stereo not given)	Pf growth 96h inconclusive
CCOc1cc(S(=O)(=O)NCc2ccccn2)ccc1Cl	Pf growth 96h 8.3µM
CCc1cc(OCCCCNCc2ccccc2)ccc1Cl	none
CC1CC=CCC1(CO)CO (stereo not given)	none (no result: CHX counter, Shiga inhibitor, Pf growth 96h, Pf growth 48h)
COc1ccc(CNC(=O)C2(CC3CC(c4ccccc4)=NO3)CCN(C(=O)C3CCCC3)CC2)cc1 (stereo not given)	Pf growth 96h 5.2µM, Pf growth 48h inconclusive
Cc1ccnc(NC(=O)c2cc3cc(F)ccc3s2)c1	CHX counter 45.4, Shiga inhibitor 82.5
CCCCN(C)Cc1cc(=O)oc2cc3c(cc12)CCCC3	Pf growth 96h inconclusive, Pf growth 48h inconclusive
Cc1cc(C)nc(Nc2n[nH]c(-c3ccccc3Cl)n2)n1	none
Cc1ccc(NC(=O)COC(=O)C2CC3CCCC(C2)C3=O)c([N+](=O)[O-])c1 (stereo not given)	none (no result: CHX counter, Shiga inhibitor)
COc1ccccc1NC(=O)C(=O)N/N=C(\C)CC(=O)Nc1ccccn1	none
CC(C)C1=NN(C(=O)c2cccnc2)C(O)(C(F)(F)F)C1 (stereo not given)	none
Cc1ccc(-c2nc3cc(NS(=O)(=O)c4ccc(C)cc4)ccc3o2)cc1	Pf growth 96h inconclusive (no result: Pf growth 48h)
O=C(NC1CCCCNC1=O)c1ccccc1 (stereo not given)	none
CCOc1cccc2sc(Nc3nc4ccc(NC(C)=O)cc4s3)nc12	CHX counter 27, Shiga inhibitor 58, Pf growth 96h inconclusive, Pf growth 48h inconclusive, HCMV antiviral -90
CCOC(=O)C1CCN(C(=O)c2cc3c(s2)-c2ccccc2OC3)CC1	CHX counter 21, Shiga inhibitor 40
COc1cc(CNc2ccc3[nH]c(=O)[nH]c3c2)ccc1OCc1ccc(C)cc1	CHX counter 26.4, Shiga inhibitor 117.7
Cc1ccc(N=C2C(=S)N(c3ccc(C)cc3)C(=N)N2/N=C/c2ccc(Cl)cc2)cc1	CHX counter 48, Shiga inhibitor 74, Pf growth 96h inconclusive
Cc1ccc(C(C)NC(=O)C2CCCC2)c(C)c1 (stereo not given)	none (no result: Shiga inhibitor)
COC(=O)[C@@]1(Cc2ccc(OC)cc2)[C@H]2c3cc(C(=O)N(C)C)[nH]c3C[C@H]2CN1C(=O)c1ccccc1	Pf growth 96h inconclusive, Pf growth 48h 4.65µM
Cc1nn(Cc2ccc(Cl)cc2Cl)c(C)c1NC(=O)CCl	Pf growth 96h 10µM, Pf growth 48h 0.59µM, HCMV antiviral inconclusive
CCOC(=O)C1=C(c2ccccc2)Nc2c(c(=O)n(C)c(=O)n2C)C1c1ccc(O)c(OC)c1 (stereo not given)	none (no result: Pf growth 96h)
CC(C)[C@H](NC(=O)c1ccco1)C(=O)OCC(=O)NC12CC3CC(CC(C3)C1)C2	CHX counter 21, Shiga inhibitor 59
O=C(Nc1ccc(SC(F)F)cc1)c1ccc(F)cc1	CHX counter 36.9, Shiga inhibitor 145.1
CN(C)c1ccc(N=Nc2ccccc2C(=O)OCC(=O)N(C)c2ccccc2)cc1	CHX counter 34.0, Pf growth 96h inconclusive, Pf growth 48h 13.1µM, HCMV antiviral inconclusive
COc1ccc(OC)c(-c2cc(C(=O)NCCN3CCOCC3)no2)c1	Pf growth 96h inconclusive
CC1(C)Cc2cccc(OCC(=O)N3CCN(c4ccc(F)cc4)CC3)c2O1	Pf growth 96h inconclusive, Pf growth 48h 12µM (no result: CHX counter, Shiga inhibitor)
Cc1cc(C)c(NC(=O)CN)c(C)c1	none
CCN(C(=O)CN1C(=O)S/C(=C\C=C\c2ccccc2)C1=O)C1CCS(=O)(=O)C1 (stereo not given)	Pf growth 96h 4.1µM, Pf growth 48h 7.4µM
CCCCN(C(=O)CC1OC(=O)c2ccccc21)c1c(N)n(CCCC)c(=O)[nH]c1=O (stereo not given)	Pf growth 48h inconclusive (no result: CHX counter, Shiga inhibitor)
Cn1nnnc1SCCCNCc1cccc(OCc2ccccc2F)c1	none (no result: CHX counter, Shiga inhibitor, Pf growth 96h, Pf growth 48h)
O=C(c1ccccc1)N1CC(COc2ccccc2)OC(c2cccnc2)O1 (stereo not given)	CHX counter 16 (no result: Pf growth 96h)
COc1cc2c(cc1OC)C(C1C(=O)CC(C)(C)CC1=O)N(C(=O)CCl)CC2 (stereo not given)	none
COc1ccc(N2CCN(C(=O)CCCOc3cc(=O)n(C)c4ccccc34)CC2)cc1	Pf growth 96h 12µM, Pf growth 48h inconclusive
COc1cccc(NC(=O)c2cc3ccccc3o/c2=N\O)c1	CHX counter 19, Pf growth 96h inconclusive (no result: Shiga inhibitor)
Cc1cccc(N2CCN(C(=O)C3COc4ccccc4O3)CC2)c1C (stereo not given)	CHX counter 23.6, Shiga inhibitor 51.7, Pf growth 96h inconclusive, Pf growth 48h inconclusive

Screening data from PubChem BioAssay.
